One assay concerns IL-6-GFP PC-9GR. The assay can be described thus: cell viability (CCK-8 OD) relative to DMSO control (fraction of control); higher = more viable cells. The note with it: compound concentration: 10 uM; treatment time: 48 h. The method, boiled down:
(§1)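 PC-9 and PC-9GR lung cancer cells expressing lentiviral IL-6-GFP were plated at 3000 cells/well in 96-well plates and treated for 48 h with each library compound at a final 10 μM. Viability was determined by CCK-8 absorbance as a ratio of each well's optical density to the vehicle control well.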

For another assay, the system named is IL-6-GFP PC-9. The description is as above. The note with it: compound concentration: 10 uM; treatment time: 48 h. The method, boiled down:
as §1

Each structure is given as a SMILES string. ± gives the standard deviation of the averaged measurements.

In the case of `CS(=O)(=O)n1cc2c(n1)CN(C1COC(c3cc(F)ccc3F)C(N)C1)C2` (stereo not drawn) [Omarigliptin (MK-3102)], the cell viability with IL-6-GFP PC-9GR was 0.931 ± 0.14; with IL-6-GFP PC-9, 1.02 ± 0.25.
For `CCCCOc1ccc(CC(=O)NO)cc1` [Bufexamac], in that order: 1.2 ± 0.39 and 0.928 ± 0.073.
As for `Clc1ccc(C(c2ccccc2Cl)C(Cl)Cl)cc1` (stereo not drawn) [Mitotane], the results for the cell viability in the assay with IL-6-GFP PC-9GR and in the assay with IL-6-GFP PC-9 were 1.2 ± 0.1 and 0.958 ± 0.05, respectively.
For the molecule `CC1(C)OC2CC3C4CCC5=CC(=O)C=CC5(C)C4(F)C(O)CC3(C)C2(C(=O)CO)O1` (stereo not drawn) [Triamcinolone Acetonide], the figures for the cell viability in the assay on IL-6-GFP PC-9GR and with IL-6-GFP PC-9 were 1.15 ± 0.023 and 0.9016 ± 0.0065, respectively.
For the molecule `O=C(Nc1cnn2ccc(N3CCCC3c3cc(F)ccc3F)nc12)N1CCC(O)C1.O=S(=O)(O)O` (stereo not drawn) [Larotrectinib (LOXO-101) sulfate], the cell viability is 0.802 ± 0.05 in the assay on IL-6-GFP PC-9GR and 1.14 ± 0.12 in the assay with IL-6-GFP PC-9.
With `COC(=O)NC(C(=O)N1CCCC1c1ncc(-c2ccc3c(c2)OC(c2ccccc2)n2c-3cc3cc(-c4cnc(C5CCCN5C(=O)C(NC(=O)OC)C(C)C)[nH]4)ccc32)[nH]1)C(C)C` (stereo not drawn) [Elbasvir], the cell viability was found to be 0.497 ± 0.03 in the assay with IL-6-GFP PC-9GR and 0.809 ± 0.035 in the assay on IL-6-GFP PC-9.
For `CN(C)CCCOc1nn(Cc2ccccc2)c2ccccc12.Cl` [Benzydamine HCl], in that order: 0.996 ± 0.23 and 0.549 ± 0.52.
As to `Cn1c(=O)cc(N2CCCC(N)C2)n(Cc2cc(F)ccc2C#N)c1=O.O=C(O)CCC(=O)O` (stereo not drawn) [Trelagliptin succinate], the values for the cell viability in the assay with IL-6-GFP PC-9GR and in the assay on IL-6-GFP PC-9 were 0.825 ± 0.15 and 1.07 ± 0.15, respectively.
Consider `CCC1(O)C(=O)OCc2c1cc1n(c2=O)Cc2cc3c(CN(C)C)c(O)ccc3nc2-1` (stereo not drawn) [Topotecan], for which the cell viability in the assay on IL-6-GFP PC-9GR turned out to be 0.333 ± 0.19; in the assay on IL-6-GFP PC-9 it was 0.3428 ± 0.0013.
With `CCCCCOC(=O)Nc1nc(=O)n(C2OC(C)C(O)C2O)cc1F` (stereo not drawn) [Capecitabine], the cell viability in the assay on IL-6-GFP PC-9GR turned out to be 0.655 ± 0.029; with IL-6-GFP PC-9, 0.459 ± 0.015.
`CC(=O)OC1C(=O)C2(C)C(O)CC3OCC3(OC(C)=O)C2C(OC(=O)c2ccccc2)C2(O)CC(OC(=O)C(O)C(NC(=O)c3ccccc3)c3ccccc3)C(C)=C1C2(C)C` (stereo not drawn) [Paclitaxel]: the figures for the cell viability in the assay with IL-6-GFP PC-9GR and with IL-6-GFP PC-9 were 0.576 ± 0.036 and 0.57 ± 0.026, respectively.
For `O=C(O)C1CSCN1` (stereo not drawn) [Timonacic], in that order: 1.19 ± 0.24 and 1.01 ± 0.15.
`Cc1cc2ncc(C(=O)NCC(C)(C)NCC(=O)N3CCCC3C#N)cn2n1` (stereo not drawn) [Anagliptin]: the cell viability in the assay with IL-6-GFP PC-9GR was -0.0161 ± 0.12; in the assay with IL-6-GFP PC-9, 1.23 ± 0.022.
In the case of `Nc1ncn(C2OC(CO)C(O)C2O)c(=O)n1` (stereo not drawn) [Azacitidine], the cell viability in the assay with IL-6-GFP PC-9GR turned out to be 1.04 ± 0.077; with IL-6-GFP PC-9, 0.895 ± 0.15.
For `O=c1ccc2ccc(O)c(O)c2o1` [Daphnetin], in that order: 1.303 ± 0.0056 and 1.17 ± 0.18.
For `CC(C)C1C(=O)NC(CCCNC(=N)N)C(=O)NCC(=O)NC(CC(=O)O)C(=O)NC(Cc2ccccc2)C(=O)N1C.O=C(O)C(F)(F)F` (stereo not drawn), in that order: 1.13 ± 0.28 and 1.26 ± 0.087.
For `Nc1ccc(F)cc1NC(=O)c1ccc(CNC(=O)/C=C/c2cccnc2)cc1` [Tucidinostat (Chidamide)], in that order: 0.836 ± 0.38 and 0.606 ± 0.23.
In the case of `CNC(=O)c1c(C)oc2cc(Oc3ncnc4cc(OC)c(OC)cc34)ccc12` [Fruquintinib], the cell viability in the assay with IL-6-GFP PC-9GR was found to be 1.04 ± 0.12; in the assay on IL-6-GFP PC-9, 1.12 ± 0.08.
`COc1nc2ccc(Br)cc2cc1C(c1ccccc1)C(O)(CCN(C)C)c1cccc2ccccc12.O=C(O)/C=C/C(=O)O` (stereo not drawn) [Bedaquiline fumarate]: the results for the cell viability with IL-6-GFP PC-9GR and in the assay with IL-6-GFP PC-9 were 1.18 ± 0.17 and 1.15 ± 0.067, respectively.
Take `Nc1nc(Cl)nc2c1ncn2C1OC(CO)C(O)C1F` (stereo not drawn) [Clofarabine]: the cell viability in the assay on IL-6-GFP PC-9GR was found to be 0.5 ± 0.013; with IL-6-GFP PC-9, 0.337 ± 0.13.
For `CCOc1ccc(NC(C)=O)cc1` [Phenacetin], in that order: 1.24 ± 0.33 and 1.09 ± 0.054.
For the molecule `O=C(c1cc(Cc2n[nH]c(=O)c3ccccc23)ccc1F)N1CCN(C(=O)C2CC2)CC1`, the cell viability in the assay with IL-6-GFP PC-9GR came out at 1.09 ± 0.081; with IL-6-GFP PC-9, 1.16 ± 0.37.
For `CS(=O)(=O)Nc1cc2occ(NC=O)c(=O)c2cc1Oc1ccccc1` [Iguratimod], in that order: 1.46 ± 0.37 and 1.02 ± 0.19.
As for `CC(=O)OCC(=O)C1(O)CCC2C3CCC4=CC(=O)CCC4(C)C3C(=O)CC21C` (stereo not drawn) [Cortisone acetate], the cell viability in the assay on IL-6-GFP PC-9GR was determined as 1.29 ± 0.26; in the assay on IL-6-GFP PC-9, 1.12 ± 0.1.
Take `CN(C)C/C=C/C(=O)Nc1cc2c(Nc3ccc(F)c(Cl)c3)ncnc2cc1OC1CCOC1` (stereo not drawn) [Afatinib (BIBW2992)]: the cell viability in the assay with IL-6-GFP PC-9GR stood at 0.542 ± 0.058; in the assay on IL-6-GFP PC-9, 0.294 ± 0.038.
Regarding `CC1CC2C3CCC4=CC(=O)C=CC4(C)C3(F)C(O)CC2(C)C1C(=O)CO` (stereo not drawn) [Desoximetasone], the cell viability was determined as 0.815 ± 0.23 in the assay with IL-6-GFP PC-9GR and 1.08 ± 0.093 in the assay on IL-6-GFP PC-9.
On to `NCCc1c[nH]cn1` [Histamine], for which the cell viability in the assay on IL-6-GFP PC-9GR worked out at 1.05 ± 0.16; in the assay on IL-6-GFP PC-9 it was 1.29 ± 0.22.
For `CC(C)(C)c1ccc(C(=O)CCCN2CCC(OC(c3ccccc3)c3ccccc3)CC2)cc1` [Ebastine], the figures for the cell viability in the assay with IL-6-GFP PC-9GR and in the assay with IL-6-GFP PC-9 were 0.62 ± 0.3 and 0.628 ± 0.031, respectively.
With `CC#CCn1c(N2CCCC(N)C2)nc2c1c(=O)n(Cc1nc(C)c3ccccc3n1)c(=O)n2C` (stereo not drawn) [Linagliptin], the cell viability in the assay with IL-6-GFP PC-9GR is 0.849 ± 0.11; with IL-6-GFP PC-9, 0.883 ± 0.22.

For the origin of these results see the supplement of paper PMC8866396.
